From PubChem BioAssay AID1159580 (chemical genetic matrix, 2015)
In all, about 5,500 compounds went through this assay and about 2,000 (36%) were called active. Roughly 18% stayed inconclusive and do not appear here. Cut-off read from the data, not from the text of the source: active = normalized growth mostly below about 0.91 (no sharp cut-off); inconclusive = no clear call, values can overlap the other calls; inactive = mostly above about 0.92. The list shows a part of the results.

Experiment: chemical genetic growth profiling, strain panel (AID 1159580);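 note: tested at 20 µM; growth read once vehicle control cultures reached saturation at 30 °C; 1 = growth at the plate median or of vehicle wells; lower values mean less growth of the strain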
Conditions: S. cerevisiae deletion strains, growth OD
[1] = locus YDL101C, strain DUN1, stronger effect = lower value
[2] = locus YHR030C, strain SLT2, stronger effect = lower value

Measured: normalized growth

O=C(NCc1ccc2c(c1)OCO2)c1cc2ccccc2s1
active: locus YAR019C, strain CDC15, stronger effect = lower value 0.858 | locus YBL105C, strain PKC1, stronger effect = lower value 0.867 | locus YBR135W, strain CKS1, stronger effect = lower value 0.87 | locus YBR136W, strain MEC1, stronger effect = lower value 0.866 | locus YBR160W, strain CDC28, stronger effect = lower value 0.873 | locus YDL017W, strain CDC7, stronger effect = lower value 0.877 | locus YDL108W, strain KIN28, stronger effect = lower value 0.888 | locus YDL132W, strain cdc53, stronger effect = lower value 0.851 | locus YDL214C, strain PRR2, stronger effect = lower value 0.58 | locus YDR054C, strain cdc34, stronger effect = lower value 0.648 | locus YDR226W, strain ADK1, stronger effect = lower value 0.874 | locus YDR477W, strain SNF1, stronger effect = lower value 0.422 | locus YER123W, strain YCK3, stronger effect = lower value 0.396 | locus YER133W, strain GLC7, stronger effect = lower value 0.298 | locus YFL009W, strain cdc4, stronger effect = lower value 0.858 | locus YFL029C, strain CAK1, stronger effect = lower value 0.852 | locus YFR003C, strain YPI1, stronger effect = lower value 0.872 | locus YFR019W, strain FAB1, stronger effect = lower value 0.625 | locus YFR028C, strain CDC14, stronger effect = lower value 0.864 | locus YGR040W, strain KSS1, stronger effect = lower value 0.459 | locus YGR052W, strain FMP48, stronger effect = lower value 0.406 | locus YGR092W, strain DBF2, stronger effect = lower value 0.3 | [2] 0.14 | locus YHR079C, strain IRE1, stronger effect = lower value 0.178 | locus YHR082C, strain KSP1, stronger effect = lower value 0.571 | locus YIL147C, strain SLN1, stronger effect = lower value 0.871 | locus YJL095W, strain BCK1, stronger effect = lower value 0.144 | locus YJL157C, strain FAR1, stronger effect = lower value 0.622 | locus YJR016C, strain ILV3, stronger effect = lower value 0.87 | locus YJR066W, strain TOR1 (second series), stronger effect = lower value 0.155 | locus YJR066W, strain TOR1, stronger effect = lower value 0.432 | locus YKL048C, strain ELM1, stronger effect = lower value 0.443 | locus YKL067W, strain YNK1, stronger effect = lower value 0.675 | locus YKL101W, strain HSL1, stronger effect = lower value 0.573 | locus YKL193C, strain SDS22, stronger effect = lower value 0.882 | locus YKL203C, strain TOR2, stronger effect = lower value 0.258 | locus YLR113W, strain HOG1, stronger effect = lower value 0.626 | locus YLR133W, strain CKI1, stronger effect = lower value 0.675 | locus YLR403W, strain SFP1, stronger effect = lower value 0.583 | locus YML070W, strain DAK1, stronger effect = lower value 0.54 | locus YMR001C, strain CDC5, stronger effect = lower value 0.837 | locus YMR205C, strain PFK2 (second series), stronger effect = lower value 0.692 | locus YMR277W, strain FCP1, stronger effect = lower value 0.829 | locus YNL006W, strain LST8, stronger effect = lower value 0.849 | locus YNL020C, strain ARK1, stronger effect = lower value 0.663 | locus YNL161W, strain CBK1, stronger effect = lower value 0.868 | locus YNL183C, strain NPR1, stronger effect = lower value 0.322 | locus YNL207W, strain RIO2, stronger effect = lower value 0.822 | locus YNL222W, strain SSU72, stronger effect = lower value 0.853 | locus YNL307C, strain MCK1 (second series), stronger effect = lower value 0.205 | locus YOL078W, strain AVO1, stronger effect = lower value 0.842 | locus YOL136C, strain PFK27, stronger effect = lower value 0.429 | locus YOR061W, strain CKA2, stronger effect = lower value 0.589 | locus YOR119C, strain RIO1, stronger effect = lower value 0.273 | locus YOR231W, strain MKK1, stronger effect = lower value 0.369 | locus YOR329C, strain SCD5, stronger effect = lower value 0.856 | locus YPL031C, strain PHO85, stronger effect = lower value 0.392 | locus YPL153C, strain RAD53, stronger effect = lower value 0.224 | locus YPL204W, strain HRR25, stronger effect = lower value 0.3 | locus YPL209C, strain IPL1, stronger effect = lower value 0.868 | locus YPL256C, strain CLN2, stronger effect = lower value 0.558 | locus YPR025C, strain CCL1, stronger effect = lower value 0.863 | locus YPR106W, strain ISR1, stronger effect = lower value 0.882 | locus YPR111W, strain DBF20, stronger effect = lower value 0.868 | strain NNK1, stronger effect = lower value 0.835 | strain TSCII, stronger effect = lower value 0.799
inactive: locus YDL028C, strain MPS1, stronger effect = lower value 0.9 | [1] 0.912 | locus YDR052C, strain DBF4, stronger effect = lower value 0.933 | locus YHR205W, strain SCH9, stronger effect = lower value 0.678 | locus YJL128C, strain PBS2, stronger effect = lower value 0.854

O=C(O)C1c2ccccc2C(=O)N(Cc2ccc3c(c2)OCO3)C1c1cccnc1 (centres undefined)
inactive: locus YAL013W, strain DEP1, stronger effect = lower value 1.02 | locus YBR229C, strain ROT2, stronger effect = lower value 1.01 | locus YCL061C, strain MRC1, stronger effect = lower value 0.994 | [1] 1.01 | locus YDL134C, strain PPH21, stronger effect = lower value 0.993 | locus YDR150W, strain NUM1, stronger effect = lower value 0.978 | locus YEL061C, strain CIN8, stronger effect = lower value 1.04 | locus YGR078C, strain PAC10, stronger effect = lower value 1.04 | [2] 1.05 | locus YHR087W, strain rtc3, stronger effect = lower value 1.01 | locus YJR043C, strain POL32, stronger effect = lower value 0.996 | locus YJR075W, strain HOC1, stronger effect = lower value 1.03 | locus YKL190W, strain CNB1, stronger effect = lower value 0.989 | locus YLR039C, strain RIC1, stronger effect = lower value 1.01 | locus YLR058C, strain SHM2 (second series), stronger effect = lower value 0.997 | locus YLR085C, strain ARP6, stronger effect = lower value 1.02 | locus YLR262C, strain YPT6, stronger effect = lower value 0.971 | locus YML094W, strain GIM5, stronger effect = lower value 1.04 | locus YMR219W, strain ESC1, stronger effect = lower value 1 | locus YMR263W, strain SAP30, stronger effect = lower value 1 | locus YNL128W, strain TEP1, stronger effect = lower value 0.993 | locus YNL153C, strain GIM3, stronger effect = lower value 1.01 | locus YNL298W, strain CLA4 (second series), stronger effect = lower value 1.04 | locus YNL322C, strain KRE1, stronger effect = lower value 1.02 | locus YNR030W, strain Alg12, stronger effect = lower value 1 | locus YPL055C, strain LGE1, stronger effect = lower value 1.03 | locus YPL241C, strain CIN2, stronger effect = lower value 0.971 | locus YPR135W, strain CTF4, stronger effect = lower value 0.982
